Source: PubChem BioAssay (NCI)
About 83,000 compounds went through this panel and 20% of them were active in at least one assay; those are over-represented in the sample as a whole.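 Cells were grown in 96-well plates and exposed to the test compound at a single concentration for 48 hours; results are reported as percent growth, with values below 10 considered active.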 Values without a mark were called inactive. Activity calls are given as the source filed them.

How the values were obtained:
Assay in all cases: NCI-60 one-dose screen, 48 h (100 = growth as untreated, 0 = no growth, -100 = all killed)
Details in all cases: 10 µM unless noted
SK-MEL-2 melanoma = tested on: SK-MEL-2 melanoma
EKVX NSCLC = tested on: EKVX NSCLC
SN12C renal = tested on: SN12C renal
UO-31 renal = tested on: UO-31 renal
TK-10 renal = tested on: TK-10 renal
ACHN renal = tested on: ACHN renal
CAKI-1 renal = tested on: CAKI-1 renal
A498 renal = tested on: A498 renal
CCRF-CEM leukemia = tested on: CCRF-CEM leukemia
MOLT-4 leukemia = tested on: MOLT-4 leukemia
SR leukemia = tested on: SR leukemia
OVCAR-8 ovarian = tested on: OVCAR-8 ovarian
OVCAR-5 ovarian = tested on: OVCAR-5 ovarian
OVCAR-4 ovarian = tested on: OVCAR-4 ovarian
SK-OV-3 ovarian = tested on: SK-OV-3 ovarian
IGROV1 ovarian = tested on: IGROV1 ovarian
OVCAR-3 ovarian = tested on: OVCAR-3 ovarian
HS 578T breast = tested on: HS 578T breast
NCI/ADR-RES ovarian = tested on: NCI/ADR-RES ovarian

| Compound | growth (SK-MEL-2 melanoma) [%] | growth (EKVX NSCLC) | growth (SN12C renal) | growth (UO-31 renal) | growth (TK-10 renal) | growth (ACHN renal) | growth (CAKI-1 renal) | growth (A498 renal) | growth (CCRF-CEM leukemia) | growth (MOLT-4 leukemia) | growth (SR leukemia) | growth (OVCAR-8 ovarian) | growth (OVCAR-5 ovarian) [%] | growth (OVCAR-4 ovarian) | growth (SK-OV-3 ovarian) | growth (IGROV1 ovarian) | growth (OVCAR-3 ovarian) [%] | growth (HS 578T breast) | growth (NCI/ADR-RES ovarian) |
| --- | --- | --- | --- | --- | --- | --- | --- | --- | --- | --- | --- | --- | --- | --- | --- | --- | --- | --- | --- |
| O=c1c2cc(F)cc(Cl)c2sc2c(NCCCNCCO)nc3ccccc3c12 | 107 | 88.2% | 83.4% | 59.8% | 100% | 83.8% | 71.2% | 56.2% | 15.8% | 60.6% | -6.83% (active) | 95.7% | 93.7 | 79.1% | 93.9% | 79.4% | 96.1 | 88.1% | 89.2% |
| O=C(/C=C/c1cccc2ccccc12)c1ccc(NC(=O)c2ccccc2CN2C(=O)c3ccccc3C2=O)cc1 | 95.5 | 81.4% | 80.3% | 50.7% | 100% | 73% | 37.9% | 88.5% | 39.7% | 51.2% | 23.5% | 75.4% | 96.6 | 58.7% | 82.3% | 79.1% | 34.7 | 66.2% | 61% |
| CCCCCCn1c(-c2ccc(C(=O)O/N=C(\N)c3ccc(OC)cc3)cc2)nc(-c2ccccc2)c1-c1ccccc1 | 47.3 | -75.6% (active) | -70.3% (active) | -86.4% (active) | -73.6% (active) | -91.5% (active) | -64.5% (active) | 4.08% (active) | -35% (active) | -35.7% (active) | -37.5% (active) | 1.03% (active) | 25.5 | 7.82% (active) | 77.9% | -68.1% (active) | 18 | -20.4% (active) | -36.9% (active) |
| CCOC(=O)CCN(C(=O)Nc1ccccc1)C1CCCCC1 | 119 | 101% | 117% | 118% | 120% | 110% | 110% | 109% | 107% | 93.8% | 129% | 128% | 87.4 | 113% | 112% | 93.2% | 118 | 107% | 106% |
| CCCCCCCCCCCCCCCCCCOc1ccc(CC(=O)OCC[N+]2(C)CCCCC2)cc1 | 104 | 97.9% | 89.1% | 94.1% | 99.1% | 97.5% | 100% | 100% | 89.8% | 98.6% | 102% | 96.9% | 100 | 86.8% | 104% | 92.6% | 101 | 108% | 104% |
| COc1cccc(-c2nc(-c3ccc(NC(=O)C(C)C)cc3)[nH]c2-c2ccnc(Br)c2)c1 | 22 | 45.1% | 61.7% | 12.1% | 54% | 28.8% | 36.2% | 2.23% (active) | 21.8% | 14.3% | -14.5% (active) | 38.1% | 70.2 | 33.3% | 46.4% | 52.1% | 37.3 | -13.2% (active) | 46.7% |
| CCOC(=O)c1sc2ncc(-c3ccc(C)cc3)n2c1C | 101 | 88.4% | 86.6% | 78.2% | 147% | 84% | 88.1% | 104% | 89.5% | 90.1% | 112% | 94.7% | 95.9 | 95.4% | 81.3% | 71.3% | 97.2 | 96.7% | 92.9% |
| O=C(Nc1ccc(-c2nc(-c3cccc(OCCN4CCOCC4)c3)c(-c3ccnc(Br)c3)[nH]2)cc1)c1ccccc1 | 25.3 | 32.3% | 45.9% | -51.9% (active) | 48.6% | 28.3% | -6.68% (active) | -70.5% (active) | 15.1% | 1.62% (active) | -11.6% (active) | 41.5% | 35.4 | 55.2% | -25.6% (active) | 43.4% | 44.2 | -41% (active) | 53.4% |
